Experimental data published in PubChem BioAssay (NCI).
About 83,000 compounds went through this panel and 20% of them were active in at least one assay; those are over-represented in the sample as a whole.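 Assay: single dose, 48 h. Readout: percent growth (0 = no net growth; negative = cell death). Active: <10.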 Active and inactive are the calls of the source.

The compounds below were run on OVCAR-4 ovarian (assay: NCI-60 one-dose screen, 48 h (100 = growth as untreated, 0 = no growth, -100 = all killed)). Conditions: 10 µM unless noted.
For `CC(C)CCN(CCCNc1c2c(nc3ccccc13)CCCC2)CCC(C)C`, the growth was 66.3% (inactive).
For `O=C(CC(O)c1ccncc1)c1ccccc1` (centres undefined), the growth was -29.2% (active).
With `Nc1c(C(=O)Nc2cccc([N+](=O)[O-])c2)sc2nc3c(cc12)C(O)CCC3` (centres undefined) the growth was 80.2% (inactive).
`CCN(CC)CCSc1c2ccc(Cl)cc2nc2ccc(OC)cc12` was tested, and the growth was 81% (inactive).
In the case of `CNC(=O)Cc1nc(-c2cccc(NS(=O)(=O)c3c(F)cccc3F)c2F)c(-c2ccnc(Nc3ccccc3)n2)s1`, the growth is reported as 124% (inactive).
In the case of `CC(=O)Nc1ccc(S(=O)(=O)N2C(=O)CCC2C(=O)Nc2ccccc2)cc1` (centres undefined), the growth is reported as 39.9% (inactive).
`Nc1cccc2c1CN(C1CCC(=O)NC1=O)C2=O` (centres undefined) was tested, and the growth was 105% (inactive).
With `C=CC(=O)N[C@H](/C=C/C(=O)OCC)Cc1ccc(-c2cc(Cl)cc(Cl)c2)cc1` the growth was 83.6% (inactive).
With `CCOC(=O)CC(C#N)(CC(=O)OCC)C(=O)OCC` the growth was 104% (inactive).
For `CCN(CC)CCCNc1nc(C)cc(Nc2ccc3nc(C)cc(N)c3c2)n1`, the growth was 116% (inactive).
`O=c1cc(C2NCCc3c2[nH]c2ccccc32)c2c(ccc3ccccc32)o1` (centres undefined) was tested, and the growth was 62.3% (inactive).
In the case of `Nc1nc(N)c2nc(CNc3ccc(C(=O)CC(CCC(=O)O)C(=O)O)cc3)cnc2n1` (centres undefined), the growth is reported as 79.9% (inactive).
With `O=C1Nc2cc(Cl)ccc2/C1=C/c1ccc(N2CCOCC2)s1` the growth was 99.1% (inactive).
With `O=S(=O)(NCCCNc1nccc(-c2c(-c3ccccc3)nc3sccn23)n1)c1ccc(F)cc1` the growth was 36.2% (inactive).
`O=Nc1c(-c2c(O)[nH]c3ccc([N+](=O)[O-])cc23)[nH]c2ccc(O)cc12` was tested, and the growth was 19.7% (inactive).
In the case of `CC/C=C\C[C@H](O)C/C=C1/C(=O)C(Cl)=C[C@@H]1C/C=C\CCCC(=O)OC`, the growth is reported as -47.3% (active).
In the case of `CCOC(=O)CC/C(C)=N\Nc1ccc([N+](=O)[O-])cc1`, the growth is reported as 77.2% (inactive).
With `CC(C)N(Cc1ccc(CN(C(=O)CCl)C(C)C)cc1)C(=O)CCl` the growth was 26.4% (inactive).
For `COc1cc(CCn2nnc3c(NCCCCO)ncnc32)cc(OC)c1`, the growth was 99.2% (inactive).
With `CCN1C(=O)N(CC)C2Nn3c(s/c(=C\c4cccc(F)c4)c3=O)=NC21` (centres undefined) the growth was 67.5% (inactive).
In the case of `O=C1c2ccccc2C(=O)c2c1oc1oc3c(c(=O)c21)c(=O)n(-c1ccccc1)c1ccccc31`, the growth is reported as 18.8% (inactive).
In the case of `Cc1c(C2=NNC(c3ccc4c(c3)OCO4)C2)[n+]([O-])c2ccccc2[n+]1[O-]` (centres undefined), the growth is reported as 76.3% (inactive).
In the case of `c1ccc(CCn2nnc3c(Nc4ccc(N5CCOCC5)cc4)ncnc32)cc1`, the growth is reported as 89.3% (inactive).
In the case of `COc1ccc(C2SCC(=O)N2NC(=O)c2ccc(NC(=O)c3ccccn3)cc2)cc1OC` (centres undefined), the growth is reported as 100% (inactive).
